Records with an inconclusive call do not appear. Values without a mark were called inactive. Calls of active or inactive are those of the source. Calls follow the shape of the dose curve; as a rule, active = well fitted cell-killing curve with a large enough effect; inconclusive = small, poorly fitted or top-dose-only effect, or effect the other way; inactive = flat fitted curve, though single readings scatter.
Assay: S16 Schwann cell viability assay (CellTiter-Glo assay) (AID 624031); also: nearly all actives have a fitted effect of over 70% in size;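 as to activity change, negative = cytotoxicity: cellular ATP luminescence as a viability measure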
Settings: S16 rat Schwann cells viability, 24 h; series mostly up to 57.5 µM; activity change, negative = cytotoxicity: at the top concentration
Excerpt: Charcot-Marie-Tooth-Association [CMTA]
National Center for Advancing Translational Sciences [NCATS]
Charcot-Marie-Tooth (CMT) disease was first characterized by Jean-Martin Charcot and Pierre Marie in France and, independently, by Howard Henry Tooth in England in 1886. CMT is one of the most common inherited neurological diseases, affecting approximately 1 in 2,500 Americans. […] The most prevalent type of CMT is known as CMT1A and caused by a duplication of the PMP22 gene which leads to over-expression of this protein. PMP22 is a glycosylated intrinsic membrane protein accounting for 2-5% of the myelin protein content, and its over-expression results in demyelination and subsequently axonal loss.
A pair of cellular transcription-based assays was developed in the S16 rat Schwann cell lines (Hai, M., et al., 2002) stably transfected with orthogonal reporters - firefly luciferase (Fluc) and beta-lactamase (beta-Lac) - whose expression is driven by an intronic regulatory element of the PMP22 gene (Jones, E.A., et al., 2011) to recapitulate endogenous expression of PMP22. A comprehensive library of approved drugs, the NCGC Pharmaceutical Collection (Huang, R., et al., 2011), was screened in the cross-validating platform of the orthogonal reporter assays to identify drug modulators inhibitory towards PMP22 expression.
A set of counter-screens was devised to address non-specific activity of the library. An ATP-dependent CellTiter-Glo assay (developed by Promega Corp) was utilized to control cell viability. In addition, biochemical Fluc enzyme assay was performed to assess direct inhibition of the Fluc enzymatic activity.
Hai, M., Muja, N., DeVries, G.H., Quarles, R.H. and Patel, P.I. Comparative analysis of Schwann cell lines as model systems for myelin gene transcription studies. J Neurosci Res, 2002. 69(4): pp 497-508
Huang, R., Southall, N., Wang, Y., Yasgar A., Shinn P., Jadhav, A. , Nguyen, D.-T. and Austin, C.P., The NCGC pharmaceutical collection: a comprehensive resource of clinically approved drugs enabling repurposing and chemical genomics. Sci Transl Med, 2011. 3(80): p. 80ps16.
Native S16 cells were seeded in white solid-bottom 1536 well plates at between 500-750 cells/6uL in DMEM medium containing 10% FBS, w/o phenol red. After overnight incubation at 37 degree Celsius/5% C02, 23 nL of compounds or DMSO were delivered to each well using a pin tool, followed by 24h-incubation at 37 degree Celsius/5% C02. Then one volume of CellTiter-Glo assay reagent (Promega) was added to each well for cell viability measured by a ViewLux plate reader (PerkinElmer). The % activity was determined by normalizing to the average readings from wells containing no cells relative to DMSO-treated cells (0% Activity). The concentration-effect curves were then classified based on curve quality (r2), response magnitude and degree of measured activity.
Potency is read from the fitted curve at half-maximal effect.

Row | SMILES | activity change, negative = cytotoxicity | Potency
1 | CCO/C([O-])=N/c1c[n+](N2CCOCC2)no1 | 14.5% [at 25.7 µM] | 
2 | COCC(=O)O[C@]1(CCN(C)CCCc2nc3ccccc3[nH]2)CCc2cc(F)ccc2[C@@H]1C(C)C |  | 10.2 µM (active)
3 | Nc1ncn([C@@H]2O[C@H](CO)[C@@H](O)[C@H]2O)c(=O)n1 | 0.928% | 
4 | CCN(CC)CCNC(=O)c1cc(S(C)(=O)=O)ccc1OC | 3.66% [at 25.7 µM] | 
5 | CN(C(=O)CCCOc1ccc2[nH]c(=O)ccc2c1)C1CCCCC1 | -7.66% | 
6 | COC(=O)C1=C(C)NC(C)=C(C(=O)OCCN(C)Cc2ccccc2)C1c1cccc([N+](=O)[O-])c1 (stereo not given) |  | 16.1 µM (active)
7 | CCCCCN(CCCCC)C(=O)C(CCC(=O)O)NC(=O)c1ccc(Cl)c(Cl)c1 (stereo not given) | 1.92% | 
8 | c1cnc(N2CCN(Cc3ccc4c(c3)OCO4)CC2)nc1 | 5.05% | 
9 | NS(=O)(=O)c1cc2c(cc1Cl)NC(C1CC3C=CC1C3)NS2(=O)=O (stereo not given) | 8.57% | 
10 | CCn1cc(C(=O)O)c(=O)c2cc3c(cc21)OCO3 | -20.7% | 
11 | CN1CCN(C2=Nc3ccccc3Oc3ccc(Cl)cc32)CC1 | -3.11% [at 25.7 µM] | 
12 | CN/C(=C\[N+](=O)[O-])NCCSCc1ccc(CN(C)C)o1 | 15.1% | 
13 | NCCCNCCSP(=O)(O)O | 1.96% | 
14 | O=C1CC2(CCCC2)CC(=O)N1CCCCN1CCN(c2ncccn2)CC1 | 3.94% | 
15 | CCCCOCCOCCOCc1cc2c(cc1CCC)OCO2 | -2.58% | 
16 | CC(C)NNC(=O)c1ccncc1 | 25.2% | 
17 | NC/C=C/C(=O)O | -2.2% | 
18 | O=C(O)CP(=O)(O)O | 6.88% | 
19 | NC(Cc1ccc(Cl)cc1)C(=O)O (stereo not given) | -5.58% | 
20 | Cc1ccc(S(=O)(=O)NC(=O)NN2CCCCCC2)cc1 | -2.45% | 

Row | SMILES | activity change, negative = cytotoxicity | Potency
21 | CCOC(=O)C1=C(C)NC(C)=C(C(=O)OC)C1c1cccc([N+](=O)[O-])c1 (stereo not given) | -6.92% | 
22 | CCc1cccc(N(C)C(N)=Nc2cccc3ccccc23)c1 | -9.43% | 
23 | CCn1nc(C(=O)O)c(=O)c2cc3c(cc21)OCO3 | 15.4% [at 25.7 µM] | 
24 | CNC1(C)C2CCC(C2)C1(C)C (stereo not given) | -0.179% | 
25 | CCn1ccnc1CC1COc2ccccc2O1 (stereo not given) | -1.44% | 
26 | Cc1ccc(Cl)c(Nc2ccccc2C(=O)O)c1Cl | 0% | 
27 | CSc1ccc(C(=O)c2[nH]c(=O)[nH]c2C)cc1 | -1.5% | 
28 | CCN(CC)CC(=O)Nc1c(C)cccc1C | 7.22% | 
29 | CC[N+](C)(C)c1cccc(O)c1 | 13.7% [at 25.7 µM] | 
30 | C[n+]1cc2c3c(ccc2c2ccc4cc5c(cc4c21)OCO5)OCO3 |  | 3.22 µM (active)
31 | CCN(CC)CCOCCOC(=O)C1(c2ccccc2)CCCC1 | 8.16% | 
32 | COC(=O)[C@H]1[C@H]2C[C@@H]3c4[nH]c5cc(OC)ccc5c4CCN3C[C@H]2C[C@@H](OC(=O)c2cc(OC)c(OC)c(OC)c2)[C@@H]1OC | -1.83% | 
33 | Cc1ccc(/C(=C\CN2CCCC2)c2ccccn2)cc1 | 1.2% | 
34 | CCCOc1ccccc1-c1nc2n[nH]nc2c(=O)[nH]1 | -2.51% | 
35 | CC(C)[N+](C)(CCOC(=O)C1c2ccccc2Oc2ccccc21)C(C)C | 4.07% | 
36 | Cc1nc2sccn2c(=O)c1CCN1CCC(=C(c2ccc(F)cc2)c2ccc(F)cc2)CC1 | -27.7% | 
37 | Cc1nc2c([nH]1)c(=O)n(C)c(=O)n2Cc1ccco1 | 7.42% | 
38 | CCOC(=O)C1=C(C)NC(C)=C(C(=O)OC)C1c1cccc(Cl)c1Cl (stereo not given) | -0.878% | 
39 | Nc1nc(N)c2nc(-c3ccccc3)c(N)nc2n1 | 2.72% | 
40 | CCCCNC(=O)NS(=O)(=O)c1ccc(C)cc1 | 23.1% | 

— PubChem BioAssay (NCATS)
